Data on 13 compounds can be found in PubChem BioAssay (NCI).

Compounds without any hit were thinned out: in the full panel of roughly 83,000, 20% have a hit.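 Negative percent growth values reflect cell death: -40 means 40% of the cells present at the start died, and -100 means all died.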 The source made the active and inactive calls. The calls were made as follows: active = growth percent below 10; inactive = the rest.

The test system of this test is M14 melanoma. Put plainly: NCI-60 one-dose screen, 48 h (100 = growth as untreated, 0 = no growth, -100 = all killed). The note with it: 10 µM unless noted.
In the case of `CNC(=O)c1cc(Oc2ccc3nc(NC(=O)Nc4ccc(CN5CCOCC5)c(C(F)(F)F)c4)sc3c2)ccn1`, the growth is 23.2% (inactive).
`Cc1cc(N/N=C/c2nc(-c3ccc(Cl)cc3)oc2C)c2cc(Br)ccc2n1`: the growth is 40.6% (inactive).
Next, `COc1cc(-c2cc(-c3nc4ccc(Cl)cc4[nH]3)[nH]n2)cc(OC)c1OC`: 38.1% (inactive); `COc1ccc(-c2cc(-c3cccnc3)nc3sc4c(=O)n(-c5ccc(C)cc5)cnc4c23)cc1OC`: 99% (inactive).
For `CN(C)c1ccc(/C=C\C2=[N+](C)c3ccccc3C2(C)C)cc1`, the growth is 18% (inactive).
With `COc1ccc(-c2cc(-c3cccnc3)nc3sc4c(=O)n(-c5ccc(C)cc5)nnc4c23)cc1OC`, the growth is 104% (inactive).
Next, `COc1ccc(C/C(C)=C(\c2ccc(Cl)cc2)c2ccc(OCCN3CCCCCC3)cc2)cc1`: 90.2% (inactive).
The same measure for `O=C1C=CC(=O)N1c1ccc(Cc2ccc(N3C(=O)C=CC3=O)cc2)cc1`: 96.8% (inactive).
Turning to `CN1CCN(Cc2ccc(NC(=O)c3[nH]ncc3Nc3ncnc4[nH]ccc34)cc2)CC1`, the growth was 0.163% (active).
Consider `O=C(Nc1ccc(Oc2ccc(F)cc2)c(Cl)c1)c1cccnc1`, for which the growth is 97.3% (inactive).
`OC(c1cccc(C(F)(F)F)c1)c1cnccc1NC1CCCCCC1` (stereo not drawn): the growth was -21.8% (active).
The same measure for `NS(=O)(=O)c1ccc(Nc2nc3n[nH]c(Nc4ccccc4)c3c(=O)[nH]2)cc1`: 94.2% (inactive); for `O=C1/C(=C/c2ccccc2)CN(CCC(=O)N2C/C(=C\c3ccccc3)C(=O)/C(=C/c3ccccc3)C2)C/C1=C\c1ccccc1`: 52.4% (inactive).
